According to PubChem BioAssay AID602289 (National Center for Advancing Translational Sciences (NCATS), 2012):
Out of some 2,400 compounds screened, about 40 (2%) were called active. About 1% were inconclusive and are not listed.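 The calls were made as follows: active = inhibition at or above 60%; inconclusive = inhibition from 0% up to below 60%; inactive = no inhibition observed.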 For the sample, actives were picked, then their nearest neighbours and some compounds at random.

Test: qHTS Assay for Small Molecule Inhibitors of Mitochondrial Division or Activators of Mitochondrial Fusion: Hit Validation in Malachite Green Assay;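 as to inhibition: plate controls were DMSO wells with GTPase for no effect and protein-free buffer wells for full effect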
Conditions: purified GTPase, malachite green phosphate release, A650; stronger effect = higher value
Source text: The budding yeast S. cerevisiae is a powerful system to study mitochondrial fusion. Unlike other organisms, yeast cells without functional mitochondrial DNA (mtDNA) can be propagated and studied as long as they maintain a mitochondrial compartment and are provided with a fermentable carbon source. When mitochondrial fusion is blocked in yeast, mitochondrial tubules rapidly fragment and division continues unopposed. Under conditions where fusion is compromised in mammalian cells, nearly identical changes in mitochondrial structure have been observed. Thus, these findings indicate that steady state mitochondrial structure in cells is a characteristic and specific indicator of fusion activity. Mounting evidence has pointed to a connection between mitochondrial dynamics and apoptosis in mammalian cells. These studies indicate that in mammalian cells mitochondrial dynamics are more integrated into cellular processes than in yeast cells and have evolved not only to distribute the organelle but also to aid in the regulation of cellular homeostasis. Mitochondrial fusion proteins attenuate apoptosis by inhibiting the release of cytochrome c from mitochondria, in part by controlling cristae structures. Thus, small molecules that inhibit mitochondrial fusion may promote apoptosis and potentially act as novel chemotherapeutics and stimulation of apoptosis has become an attractive target of anti-cancer therapies. To identify inhibitors of mitochondrial division, we exploit the growth phenotypes of mitochondrial fusion-defective mutants. The temperature sensitive fusion alleles, such as fzo1-1 and mgm1-5, cause mitochondrial membranes to fragment in cells under non-permissive conditions and cells lose mtDNA, and are unable to grow in the presence of non-fermentable carbon source glycerol. Inhibiting mitochondrial division rescues growth. The hits were tested by the assay provider in a malachite green assay. NIH Chemical Genomics Center [NCGC] NIH Molecular Libraries Probe Production Centers Network [MLPCN] MLPCN Grant: MH081279 Assay Submitter (PI): Jodi M. Nunnari
Malachite Green Reagent Malachite Green carbinol base- Aldrich 229105 Ammonium molybdate - Sigma A7302 For 100 mL Malachite Green reagent in 1N HCl 16 mL conc. HCL + 32 mL H20 = 48 mL 4N HCl 34 mg malachite green base into 40 mL 1N HCl (10 mL 4N HCl + 30 mL H20) 1 g ammonium molybdate in 15 mL 4N HCl Mix Solutions together. Bring up to […] with H2O. Filter using a 0.2 um tissue culture filter unit (has plastic bottle attached) store at 4 masculine C. (Avoid Glassware/Plastics washed in detergent. Mix solutions in 50 mL conical vials.) For 20 uL reaction volume 1.0 uL Test Drug or DMSO: Added first to each well […]: 25 mM Hepes/Pipes pH 7.0 (H/P) 2.0 uL: 50 mM MgCl2 (final 5mM) 2.32 uL: 1 M NaCl (with contributing protein salt, Final = 150mM) 13.4 uL per reaction. Can be mixed in larger volume (Mini Master Mix) 1.6 uL: Protein 7.5 uM or Protein Freezing Buffer. (Final = 0.6uM) After Protein Added to mini Master Mix, 15ul Total Master Mix added to each well with drug. 4 uL: 500 uM GTP (Final = 100uM), Dilute with 25 mM H/P, store on ice. 20 uL Total Volume Make Master Mix: (Calculate desired reactions and add a few for multi-channel pipetting volume). Multiply the number of desired reactions by 13.4 uL for total Mini Master volume. Multiply the number of desired reactions by 1.6 uL for total Protein volume. Mix, and keep on ice until added to wells. Add 15 uL of Master Mix to each reaction well, incubate with drug for 10 min. For Positive (No Drug) controls add 15 uL Master Mix to wells with only 1 uL DMSO. Make PFB (Protein Freezing Buffer) (no Protein) Master Mix. Multiply the number of desired reactions by 13.4 uL for total Mini Master volume. Multiply the number of desired reactions by 1.6 uL for total PFB volume. Mix, and keep on ice until added to wells Add 10 uL of PFBMaster Mix to each Phosphate Standards well, and 15 uL to each negative control well with DMSO. […]

| Compound | inhibition |
| --- | --- |
| O=C(/C=C/c1ccco1)c1ccc(NC(=O)C23CC4CC(CC(C4)C2)C3)cc1 | 80.4% (active) |
| Cn1c2ccccc2c2c(C(=O)N3CCN(c4ccccc4)CC3)cn(C3CCCC3)c(=O)c21 | inactive |
| CCN(CC(=O)Nc1cc(S(=O)(=O)N2CCCCC2)ccc1Cl)Cc1ccccc1 | inactive |
| C=CCc1cc2c(oc(=O)c3ccccc32)c(C)c1O | inactive |
| CC(C)COc1ccc(S(=O)(=O)NNC(=O)c2cc3ccccc3o2)cc1 | inactive |
| CCCCCn1c(SCCC(C)C)nc2c1c(=O)[nH]c(=O)n2C | 96.1% (active) |
| O=C(Nc1nc(-c2cccs2)cs1)c1cccc(S(=O)(=O)N2CCCCC2)c1 | inactive |
| COc1ccc2ccccc2c1C(=O)/C=C\c1ccoc1 | inactive |
| O=C(Nc1ccc(Cl)cc1C(=O)Nc1ccccn1)c1ccco1 | inactive |
| Cc1ccccc1N=C(NOCc1ccccc1)c1nonc1N | inactive |
| O=C1/C(=C\c2ccc(O)c(O)c2)SC(=S)N1Cc1ccccc1 | 94.2% (active) |
| CCCCN(CC)c1nc(-c2ccncc2)nc2ccccc12 | inactive |
| Cc1c(Cl)cccc1Nc1nc(N)nc(CSc2nc3ccccc3s2)n1 | inactive |
| COc1ccc(C(=O)NC2(C(F)(F)F)NC(=O)N(CCCc3ccccc3)C2=O)c(OC)c1OC (centres undefined) | inactive |
| COc1ccc(-c2cc(=O)oc3c(C)c(OC(C)C(C)=O)ccc23)cc1 (centres undefined) | inactive |
| CC1CCc2[nH]c3ccc(C(=O)N4CCCC(C(F)(F)F)C4)cc3c2C1 (centres undefined) | inactive |
| c1ccc(C(c2ccccc2)N2CCN(Cc3nnnn3C3CCCC3)CC2)cc1 | inactive |
| O=C(Nc1cc(-c2ccccc2)cs1)c1ccco1 | inactive |
| CNC(=O)c1ccsc1NC(=O)c1ccccc1 | inactive |
| O=C(NCc1ccc2c(c1)OCO2)c1ccc(CSCc2ccc(Cl)cc2)o1 | inactive |
| CC(C)n1c(C(=O)OCC(=O)NCc2ccc3c(c2)OCO3)cc2sccc21 | inactive |
| Cc1ccc(C)c(N2CCN(C(=O)CCCn3c(=O)c4cccn4c4cccnc43)CC2)c1 | inactive |
| N#Cc1c(NC(=O)C2CC2)sc2c1CCCCC2 | inactive |

| Compound | inhibition |
| --- | --- |
| CCCNC(=S)N1CCN(c2nc(C)nc3sc4c(c23)CCCC4)CC1 | inactive |
| COc1ccc(OC)c(/C=C2\SC(N3CCCC(C)C3)=NC2=O)c1 (centres undefined) | 66.7% (active) |
| O=C(NCc1ccc2c(c1)OCO2)c1ccc(-c2ccc(Cl)cc2)o1 | inactive |
| O=[N+]([O-])c1ccc(S(=O)(=O)N2CCN(C3CCN(Cc4ccccc4)CC3)CC2)cc1 | inactive |
| S=C(Nc1ccc(Oc2ccccc2)cc1)NC1CCCCC1 | inactive |
| CCCCSc1nnc(-c2ccc(C)cc2)c2ccccc12 | inactive |
| O=C(Nc1ccccc1N1CCCC1)c1ccc2ccccc2c1 | inactive |
| CCOC(=O)Nc1sc2c(c1C#N)CCC(C)C2 (centres undefined) | inactive |
| CCOC(=O)c1c(CN2CCN(c3ccccc3)CC2)oc2ccc(O)cc12 | inactive |
| Cn1c(=O)c2c(nc(Oc3ccccc3Cl)n2C)n(C)c1=O | inactive |
| Cc1cccc(C(=O)N(Cc2nc3ccccc3c(=O)[nH]2)C2CCCCC2)c1 | inactive |
| O=c1c2ccccc2nc(/C=C/c2cccnc2)n1Cc1ccccc1 | inactive |
| CCOC(=O)c1c(NC(=O)COC(=O)Cn2cnc3ccccc32)sc2c1CCC(C)C2 (centres undefined) | inactive |
| CCNc1ccc(Br)cc(C(=O)/C=C/c2ccc(Cl)cc2)c1=O | 100% (active) |
| COc1ccc(N=Nc2nc(-c3ccccc3)c(-c3ccccc3)[nH]2)cc1 | inactive |
| Cc1ccc(SCCNS(=O)(=O)c2ccc3c(c2)OCCO3)cc1 | inactive |
| COc1cccc(COc2ccc3c(C)cc(=O)oc3c2)c1 | inactive |
| CCNC(=O)c1ccccc1CCc1ccccc1 | inactive |
| CC(=O)Nc1cccc(C(=O)/C=C/c2ccc(Br)cc2)c1 | inactive |
| O=C(N/N=C/c1cn(-c2cccs2)nc1-c1ccccc1)c1ccccc1Cl | inactive |
| CN(C(=O)C(Cl)Cl)c1ccc(OC(=O)c2ccco2)cc1 | inactive |
| NC(=O)c1cc(Cc2ccccc2)sc1NC(=O)c1ccco1 | 102% (active) |
| COc1ccccc1C1CC(c2ccc(Br)cc2)=NN1C(=O)c1cccnc1 (centres undefined) | inactive |

| Compound | inhibition |
| --- | --- |
| CCOC(=O)N=Nc1c(O)n(Cc2ccccc2)c2ccccc12 | inactive |
| CCc1ccccc1N(CC(=O)NCCc1ccccc1)C(=O)CCC(=O)Nc1ccccn1 | inactive |
| O=C(Nc1ccc(N2CCOCC2)c(S(=O)(=O)Nc2ccccc2Cl)c1)c1ccccc1 | inactive |
| COc1ccc(/C=C/C(=O)N2CCCc3ccccc32)c(OC)c1 | inactive |
| CCOC(=O)c1c(C)[nH]c(C)c1C(=O)COC(=O)/C=C/c1ccc(Cl)cc1 | inactive |
| COc1ccc(C2=NOC(Cn3nc(C(=O)NCc4ccco4)cc3-c3ccccc3)C2)cc1 (centres undefined) | inactive |
| C/C(=N\NC(=O)COc1ccccc1-c1ccccc1)c1ccccn1 | 71.6% (active) |
| Cc1occc1C(=O)NC1CCCCCCC1 | inactive |
| N#C/C(=C\c1cn[nH]c1-c1ccc(Cl)cc1)C(=O)NCc1ccccc1 | inactive |
| CC1CCc2nc3ccc(S(=O)(=O)N4CCC(C(=O)NCc5ccccc5Cl)CC4)cc3c(C(=O)O)c2C1 (centres undefined) | inactive |
| Cc1cc2nc3s/c(=C/c4ccc(-c5ccccc5C(=O)O)o4)c(=O)n3c2cc1C | 66.8% (active) |
| O=C(CCCN1C(=O)/C(=C/c2ccccc2)SC1=S)Nc1ccccc1O | inactive |
| CCOC(=O)c1sc(NC(=O)c2ccncc2)c(C#N)c1C | 104% (active) |
| Cc1cc(-c2ccc(C)c(S(=O)(=O)NCc3ccc(Br)cc3)c2)on1 | inactive |
| Cc1ccc(C(=O)CSc2nc(C(C)C)nc3ccccc23)cc1 | inactive |
| CC(C)c1nnc(NC(=O)C2c3ccccc3Oc3ccccc32)s1 | 93.8% (active) |
| COc1cccc(C2=CC(=O)C[C@H](c3ccc(Cl)cc3)C2)c1 | inactive |
| Cc1sc(NC(=O)c2ccco2)nc1-c1ccccc1 | inactive |
| CN(CCOc1ccccc1)CC(=O)Nc1ccc([N+](=O)[O-])cc1Cl | inactive |
| Cc1ccc(-n2nnnc2SCC(=O)c2cc(C)n(-c3cc(C)on3)c2C)c(C)c1 | inactive |
| Cc1ccccc1Nc1nc(N)nc(CSc2nc3ccccc3s2)n1 | inactive |
| O=C(/C=C/c1ccccc1Cl)c1ccc[nH]1 | inactive |
| O=C(Nc1nnc(-c2ccccc2)o1)c1cc(-c2cccs2)nc2ccccc12 | inactive |
